Test results: PubChem BioAssay AID1508600 (Functional Genomics Laboratory (NCATS/FGL), 2020)
Hit rate of the full screen: of about 53,000 sequences, about 3,700 (7%) were called active.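 Rule for the calls: active = gene knockdowns whose robust z-score for IL-1 alpha signal is at least 2 or at most -2, so actives lie on both sides; inactive = the rest.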 Only a selection was taken, and actives are over-represented in it overall.

Assay: Components of the Cytosolic LPS Sensing Pathway: Gene Identification via Genome-wide siRNA Screen;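 note: robust z of the log signal after scaling to non-targeting control siRNA wells of the plate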
Settings: RAW264.7 macrophages, IL-1a HTRF, actives lie on both sides, screened at 100 nM (by protocol), cells primed 5 h with Pam3CSK4 first
How it was run: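 Cells (RAW264.7, 1×10^4 per well) were transfected with siRNA at 100 nM and cultured 48h at 37 degrees C. Pam3CSK4 was added for 5 hours; LipidA transfection followed for 24 hour. IL-1a was then measured by HTRF.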

Sequence	z-score
GCUGCCUAUGGCUUCUUCCTT against Tmem160	-1.37 (inactive)
GUCCAGAGUGACCACAUUUTT against Pemt	-0.471 (inactive)
GGUAUCGUAUAUGGAGAUCTT against Kif13a	2.12 (active)
GGCAAGGAUUUUUCUACCUTT against Tslp	-0.555 (inactive)
CGAGCUUAUGCUGAAACCATT against 3830417A13Rik	-2.45 (active)
GCCACUGUCACUUUUGUACTT against Arl11	-1.08 (inactive)
GGUUGCUCACUCAUUUAACTT against Pa2g4	2.18 (active)
GGAGACGAAUCCUUUCAGUTT against Mis12	0.476 (inactive)
GGCCUAUCAGAUAAAGAAGTT against Vps37b	-1.04 (inactive)
GCUUCUGUCAUAAUGAUAUTT against Pramel6	-2.33 (active)
CCAAGCUUACACUAGUGUUTT against Cdk6	-0.429 (inactive)
GGAUAACUGUAACAGCCCGTT against Ly6g6c	-2.12 (active)
GCGAGUCUCACAUCAGUGATT against Tshz3	2.68 (active)
GGAAAAGAGAAGAAGGCACTT against Taf6	0.654 (inactive)
GGAGGAAAUGAAAACCUUUTT against Cep89	-0.823 (inactive)
CCAACAAUGAUUAAUCAGCTT against Meis1	-1.38 (inactive)
GCCCUCUUAUCUGAAUAAUTT against Stk17b	2.19 (active)
GGAACAAAUUCUGGAGUUGTT against Zfp287	0.791 (inactive)
GCAAAGAAGCUCUUUAGAGTT against Hoxc5	0.455 (inactive)
GGACAAGUACAGGUUCCUATT against Vrk3	0.536 (inactive)
CCUACAUCAGGUCAGCAAGTT against Mrto4	1.26 (inactive)
GCUCCACACUACGUGUCAUTT against Olfr476	1.66 (inactive)

Sequence	z-score
CCAUACUACGGAUGUUUGATT against Calb2	0.677 (inactive)
GGAUGUUGAUUUUCAUGGUTT against Grpel2	1.13 (inactive)
GCUCUGAACUCAAUAAUAATT against Atg7	-0.875 (inactive)
GCGACUAGUAGUGCAUGAATT against Wdr13	-0.434 (inactive)
GCAGGAGGUUUAUACAGCCTT against Spata5	-0.969 (inactive)
GGUUCCUGGGAACCUAAGUTT against Med25	2.02 (active)
GGAUUCUGAACACUUUUUCTT against Pot1a	-2.02 (active)
GGUAUUAUCUGCAUGGGCATT against Mkrn3	0.273 (inactive)
CGUGCAGUGUGCUUCACAATT against Smarcad1	-1.89 (inactive)
GGUCUGAUUGUCCUCUCUUTT against Slc35b4	3.25 (active)
GCCAAGUGAUUGAAAAAACTT against Lnpk	-0.423 (inactive)
GGGCUGUCUAAGAAUGCAATT against Nlrp14	-2.08 (active)
GCAUCCUGAGCAGUGAUAUTT against Taar7b	-1.75 (inactive)
GGAGUCUCCCAAAUGAAGATT against Son	-2.84 (active)
GGUGACUCUGAUUCUCAUATT against Slc22a13	-0.176 (inactive)
GGGUUAAUCCCUAUCUCUUTT against Tfe3	0.419 (inactive)
GCUUUUCAUAUCUCUUGCATT against Olfr1385	0.408 (inactive)
GGCCAUCAUUGUCACCGUGTT against Adra2a	0.955 (inactive)
GGUCUCUGUACUUUGACUGTT against Cldn19	-1.2 (inactive)
GGAGAAGAAACGGAAAUGATT against Jagn1	-1.98 (inactive)
GGGAAAAAGAACAAGAUCATT against Cep57l1	-0.799 (inactive)
GCCCAGCUCAAAUCUCCAUTT against Defb41	1.05 (inactive)

Sequence	z-score
GCCAAGAUCCCACCAGUUATT against Neurl1b	0.639 (inactive)
GGAGUUUGUAGCUGACAUCTT against Dcaf15	-1.02 (inactive)
GGACAAGCAAGGUCAAUCATT against Taar1	-1.11 (inactive)
GCCUGCACUGUUGAACUAGTT against Tomm40l	-1.09 (inactive)
GGACUUAAAACAGAAAGCATT against Haus1	-2.79 (active)
CGUUGCUGUUGUGGUCUUGTT against Olfr1232	-2.71 (active)
GGAUAGGUUUCUGUAUUUATT against Znrf1	0.621 (inactive)
GGACACAAUCCAGAACCAGTT against Angpt4	-0.189 (inactive)
CCAACAGCAACGAUGACAATT against Thoc5	-2.94 (active)
GGACAUUCUCAAAUCUUGATT against Praf2	0.244 (inactive)
GGAACAGCUGUGAUUAACGTT against Prdx4	0.343 (inactive)
GGCCAUAGAUAUUCAAGGUTT against Olfr218	0.293 (inactive)
GUUCUAGGCCUCCUGAAGCTT against Dohh	-0.808 (inactive)
GGAAAAAUCAAAAGUGUUGTT against Tamm41	-1.55 (inactive)
GGCAUUUACUACUUCAUAGTT against Nfam1	0.738 (inactive)
GGUCUUCAACCCUGUUUGGTT against Gpsm3	0.329 (inactive)
GGACAUUAACGAGCUGAACTT against Ube2m	0.67 (inactive)
GCACUUUAAUCUGGCUACCTT against Dnmt3b	-0.78 (inactive)
CCACCUCAAGUCAAAGACUTT against Cggbp1	-0.445 (inactive)
CCCACCGAGACACCAUCUUTT against Syne4	-1.78 (inactive)
GGUGCUGAUUGACCUAACATT against Wdtc1	-2.24 (active)
GCCCAGCAUGGAUAGAUUATT against Mis18bp1	0.466 (inactive)

Sequence	z-score
GGUACAAACACGAUCAAGGTT against Aox4	0.654 (inactive)
GGGCGACUUAUUUUUUGUUTT against Zfp111	0.333 (inactive)
GGUGGUUCUCAGCUGUGUATT against Arhgef18	-1.08 (inactive)
GCAGGUUCAGGCAGUAAUUTT against Kpna4	3.78 (active)
GGCUGAAAAACUCAAUUAUTT against Boll	-0.813 (inactive)
GCUUGCUAAGAUUGAGUAUTT against Cerkl	-0.928 (inactive)
GGAAAAUGGAGCUGUGCUCTT against Prelid3a	0.298 (inactive)
GGGAGCAGAUUGAAACAGUTT against Eri2	-0.546 (inactive)
GCAUGUUCGUGGAAGUACUTT against Got1l1	0.0202 (inactive)
GCACAAGCGAAGAAGUUUGTT against Ube2i	-0.0933 (inactive)
GGAGAUGGCUAUAUUCUGATT against Lipa	0.0668 (inactive)
GGUAUAUGGAACCAUGGGATT against Psmb9	-0.565 (inactive)
GGUUUAUGGAGCAAGUGAUTT against Actr3	-2.07 (active)
GGACUACCACAGCCUCUUCTT against Pxn	0.173 (inactive)
GGACGAUGGUUCCUGAAAATT against Snap91	-1.39 (inactive)
GGUGAUUAGCAAUCAUCAGTT against Zfp942	-0.295 (inactive)
GGAAUAUCAGCCAUAAGUUTT against Cplx4	1.78 (inactive)
GGCGAAUUAAUUAACCGCCTT against Abcb10	0.798 (inactive)
GGUUUCCUUUAUCAAGAAGTT against Snrnp25	-0.00388 (inactive)
GGCUGUCACCCUACAUGACTT against Uba1	0.0469 (inactive)
CCAUUUACCUCAUAGGACCTT against Crb3	-0.239 (inactive)
CGUGAGAUCAUUGAUGUGGTT against Ankrd2	-1.16 (inactive)

Sequence	z-score
GGCUUUGAGAGGAACACCATT against Sh2d4b	-2.49 (active)
GGGUGAAUUCUGUCUAUGUTT against Far1	0.0586 (inactive)
GGCUUUACGAGGAAAAAGGTT against Pex1	2.09 (active)
GGAAACCCAGAGCAGCAGATT against Tdg	-1.01 (inactive)
GGAGCAAUUAAAGGUGUCATT against Fpr-rs3	-0.159 (inactive)
GGAUGAAGUUCUUUUUCAATT against Pdcd11	2.28 (active)
GCCCAGAAAUAUAAUCAAATT against Bub1	2.17 (active)
GGGUCUCCAAUCCCUCAGUTT against Kir3dl2	0.489 (inactive)
CCAGAAGAACAAGGAAGUATT against Gm6460	-0.914 (inactive)
GGUGUUUAUCGACAGGUACTT against Myo15	0.126 (inactive)
GGAUCAUUCCUUUGGUUAGTT against Fabp5	-1.34 (inactive)
GCAAGGACUCUCAUGGUUGTT against Zfand1	-0.0357 (inactive)
GGAGAGCAAGGAGAACCAATT against Itga7	1.35 (inactive)
GGGUCCCUAAGCAUGUUCCTT against Slfn10-ps	0.618 (inactive)
CCAUUUACCCAUGCGGCUATT against Creb3l2	-1.94 (inactive)
GGCCAGAGAAGAUUACUUUTT against Ajuba	1.03 (inactive)
GGAGAAAUAAAUGACUUGCTT against Zswim2	-0.762 (inactive)
CGCUGUGCUGAGCUUACUUTT against D17H6S53E	-2.36 (active)
GGAAACAACAACAAAUACATT against C1ql3	1.52 (inactive)
GGAAAUCCUUGACUACAUUTT against Cyp2b19	0.31 (inactive)
GCAUCAAUUGUCAGGAAAUTT against Rev3l	0.807 (inactive)
